Results taken from PubChem BioAssay AID504782 (NMMLSC, 2011).
The other results are listed elsewhere or left out. Activity calls are given as the source filed them.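 Rule for the calls: active = inhibition of aptamer binding above 40%, about triple the noise seen with nonglowing compounds, on plates passing quality control; inactive = the rest.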

The molecules below were run against Beta-adrenergic receptor kinase 1 (Homo sapiens) (UniProt P25098) (assay: RNA aptamer-GRK2 binding blockers – biochemical, cherry pick 2, bead flow cytometry, confirmation (AID 504782;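 note: negative values mostly come from compounds that fluoresce themselves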)). Conditions: bead-bound GRK2, FAM-aptamer displacement; at 10 µM, stronger effect = higher value.
Beta-adrenergic receptor kinase 1 (Homo sapiens), sequence (P25098 whole entry, looked up): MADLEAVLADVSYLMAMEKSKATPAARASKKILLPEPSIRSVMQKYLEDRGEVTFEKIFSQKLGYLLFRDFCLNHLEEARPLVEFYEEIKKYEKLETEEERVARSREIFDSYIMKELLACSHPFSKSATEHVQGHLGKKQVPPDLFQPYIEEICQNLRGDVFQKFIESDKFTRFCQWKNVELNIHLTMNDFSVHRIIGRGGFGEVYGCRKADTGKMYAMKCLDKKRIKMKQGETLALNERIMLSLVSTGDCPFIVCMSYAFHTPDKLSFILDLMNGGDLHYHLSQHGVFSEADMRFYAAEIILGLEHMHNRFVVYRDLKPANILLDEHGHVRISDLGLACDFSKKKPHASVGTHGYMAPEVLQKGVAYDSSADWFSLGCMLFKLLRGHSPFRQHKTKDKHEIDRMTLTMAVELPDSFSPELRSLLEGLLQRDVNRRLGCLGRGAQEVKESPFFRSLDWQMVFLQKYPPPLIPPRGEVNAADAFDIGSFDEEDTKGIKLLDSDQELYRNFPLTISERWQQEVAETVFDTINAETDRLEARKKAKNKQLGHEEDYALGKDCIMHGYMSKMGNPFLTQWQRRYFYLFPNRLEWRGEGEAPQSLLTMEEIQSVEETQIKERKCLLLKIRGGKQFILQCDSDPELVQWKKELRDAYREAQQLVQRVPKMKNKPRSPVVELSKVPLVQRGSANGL

| Compound | inhibition of aptamer binding |
| --- | --- |
| CCC(C)(C(=O)NC1CCCCC1)N(C)C(=O)c1ccc2c(c1)OCO2 (stereo not drawn) | -12.4% (inactive) |
| CCN1CCN(C(=O)N[C@@H](C(=O)N[C@@H]2C(=O)N3C(C(=O)O)=C(CSc4nnnn4C)CS[C@H]23)c2ccc(O)cc2)C(=O)C1=O | -21.6% (inactive) |
| NC(=O)[C@H]1CC2(CC(c3cccc(NC(=O)[C@H]4CCC(=O)N4)c3)=NO2)CN1C(=O)c1ccccc1C(=O)c1ccccc1 (stereo partly drawn) | -25.8% (inactive) |
| O=C(NC1C2CC3CC(C2)CC1C3)c1ccc(N2CCNCC2)c([N+](=O)[O-])c1 (stereo not drawn) | -5.52% (inactive) |
| O=C(NCCCN1CCCCCC1)c1ccc(N2CCCC2=O)cc1 | -112% (inactive) |
| COc1ccccc1C(=O)N(Cc1ccc(C)o1)C1CCS(=O)(=O)C1 (stereo not drawn) | 10.1% (inactive) |
| COc1ccc(Cl)cc1NC(=O)CCS(=O)(=O)c1ccc(Br)cc1 | 75.5% (active) |
| CCOCCCNC(=O)c1ccc(CS(=O)(=O)c2cccc(C(F)(F)F)c2)o1 | 8.74% (inactive) |
| CC1Sc2ccc(S(=O)(=O)CCC(=O)NCc3ccccc3Cl)cc2NC1=O (stereo not drawn) | 2.07% (inactive) |
| Cc1nnc(SCC(=O)N2c3ccccc3C(C)(c3ccc(Cl)cc3)CC2(C)C)s1 (stereo not drawn) | 14.7% (inactive) |
| CC(=O)c1ccc(N2CCN(C(=O)c3ccc4nc[nH]c4c3)CC2)cc1 | -5.06% (inactive) |
| COc1cc([N+](=O)[O-])cc([N+](=O)[O-])c1NC(=O)N1CCOCC1 | 8.51% (inactive) |
| COc1cccc(OC)c1C(=O)Nc1ccc(Cc2ccncc2)cc1 | -1.61% (inactive) |
